{"source": "ChEMBL document CHEMBL3988442", "about": "“University of Dundee, Small-Polar-MMV Screening Library” (2021)"}
{"target": "T1, Aspartate--tRNA(Asp/Asn) ligase (Mycobacterium tuberculosis (strain ATCC 25618 / H37Rv)) (UniProt P9WFW3)", "T1 sequence (whole entry)": "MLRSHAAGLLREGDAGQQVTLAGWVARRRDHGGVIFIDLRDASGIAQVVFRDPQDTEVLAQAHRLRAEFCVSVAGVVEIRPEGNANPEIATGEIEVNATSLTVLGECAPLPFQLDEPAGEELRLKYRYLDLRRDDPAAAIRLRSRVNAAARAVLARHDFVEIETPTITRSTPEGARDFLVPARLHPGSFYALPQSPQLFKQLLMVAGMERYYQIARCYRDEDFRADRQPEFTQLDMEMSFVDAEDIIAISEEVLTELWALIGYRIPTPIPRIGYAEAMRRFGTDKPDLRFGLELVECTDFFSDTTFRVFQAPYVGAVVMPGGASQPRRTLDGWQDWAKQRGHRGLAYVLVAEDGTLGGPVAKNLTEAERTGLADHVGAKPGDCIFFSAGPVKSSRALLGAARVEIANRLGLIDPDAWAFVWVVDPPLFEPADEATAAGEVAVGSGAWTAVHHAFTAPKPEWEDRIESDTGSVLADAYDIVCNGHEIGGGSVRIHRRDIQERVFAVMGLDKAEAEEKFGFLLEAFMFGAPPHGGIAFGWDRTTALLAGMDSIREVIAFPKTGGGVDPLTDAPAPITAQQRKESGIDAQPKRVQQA", "assay": "Assay for Asp RNA synthetase-1 from Mycobacterium tuberculosis", "type": "functional", "parameters": "scale not given: direction of the effect not stated beside the values", "conditions": "30 µM", "units": {"Percent Effect": "%"}}
{"smiles": "COCC(=O)N1CC[C@@H]2O[C@@H](COCc3csc(C)n3)CC[C@@H]21", "Percent Effect": 7.78}
{"smiles": "COc1nn(C)c2c1CCCN(C(=O)c1cc[nH]n1)C2", "Percent Effect": 0.229}
{"smiles": "Cc1nc(CN2C[C@@H]3CN(C(=O)C4CC4)C[C@@H]3C2=O)cs1", "Percent Effect": -6.04}
{"smiles": "O=C(CCCc1nnc(-c2ccccc2)o1)N1CCN(CCO)CC1", "Percent Effect": 2.54}
{"smiles": "Cc1ccc(-c2noc(CN3CCOC(CN(C)C)C3)n2)cc1F", "note": "(stereo not given)", "Percent Effect": 3.61}
{"smiles": "Cn1cc(CCC(=O)N2CCN(Cc3ccncc3)CC2)cn1", "Percent Effect": -1.76}
{"smiles": "COc1ccc(OC)c(CNCCc2cc(F)cc3c2OCOC3)c1", "Percent Effect": 4.49}
{"smiles": "CNc1cc2c(nn1)CCN(C(=O)c1ccc(-n3nccc3C)cc1)C2", "Percent Effect": -2.02}
{"smiles": "CCC1c2ccsc2CCN1C(=O)NCc1ccccn1", "note": "(stereo not given)", "Percent Effect": -0.144}
{"smiles": "O=C(c1ccncc1)N1CCC(c2nc(O)cc(-c3ccncc3)n2)C1", "note": "(stereo not given)", "Percent Effect": -0.574}
{"smiles": "O=C(NC1CC1)c1cc(NC(=O)N2CCCC(O)C2)ccc1Cl", "note": "(stereo not given)", "Percent Effect": -0.137}
{"smiles": "CC(O)CN1CCC(CNCc2ccccc2OC(F)(F)F)CC1", "note": "(stereo not given)", "Percent Effect": -1.43}
{"smiles": "CC(C)(C)c1n[nH]cc1CN1CCc2nc3ccsc3c(=O)n2CC1", "Percent Effect": -0.849}
{"smiles": "Cc1noc(NC(=O)c2ccc(C)c(F)c2)n1", "Percent Effect": -11.1}
{"smiles": "Cc1cnn(CCC(=O)N2CCCC(c3cc(C(N)=O)[nH]n3)C2)c1", "note": "(stereo not given)", "Percent Effect": -2.86}
{"smiles": "CCOCCN1CCCC(c2cc(C(N)=O)[nH]n2)C1", "note": "(stereo not given)", "Percent Effect": -2.28}
{"smiles": "Cn1nccc1-c1ccc2nc(C3CCN(CCO)CC3)nn2c1", "Percent Effect": -1.83}
{"smiles": "Cc1cn2c(n1)CCC(NC(=O)c1nc(C)ncc1Cl)C2", "note": "(stereo not given)", "Percent Effect": 1.79}
{"smiles": "Cn1cnc2c1CCN(Cc1ccc(C(=O)N3CCCC3)cc1)C2", "Percent Effect": 0.745}
{"smiles": "COc1ccc(CN(Cc2cccnc2)CC2CCCO2)c(OC)c1", "note": "(stereo not given)", "Percent Effect": -3.99}
{"target": "Shiga toxin 2 (Escherichia coli O157:H7) (UniProt P09385+P09386)", "assay": "E. coli 0.157:H7 Shiga Toxin SOP - stx2 screening assay", "type": "functional", "parameters": "scale not given: direction of the effect not stated beside the values", "conditions": "30 µM", "units": {"Percent Effect": "%"}}
{"smiles": "CSCC(C)(O)CNC(=O)c1ccc(Br)cc1F", "note": "(stereo not given)", "Percent Effect": 13.2}
{"smiles": "CCc1[nH]ncc1C(=O)N1CCCN(Cc2cnn(C(C)C)c2)CC1", "Percent Effect": 9.14}
{"smiles": "CNC(=O)[C@H]1C[C@@H]2CN(C(=O)c3cscn3)C[C@@H]2N1S(C)(=O)=O", "Percent Effect": -4.53}
{"smiles": "CCOc1cccc2c1OCC(C(=O)NS(=O)(=O)Cc1ccccc1)=C2", "Percent Effect": 23.7}
{"smiles": "CCOc1cc(F)ccc1NS(=O)(=O)c1cc(C)c(C(=O)O)s1", "Percent Effect": -9.96}
{"smiles": "CN(Cc1ccccn1)C(=O)[C@]12COC[C@H]1CN(Cc1cnn(C)c1)C2", "Percent Effect": -6.88}
{"smiles": "Cn1nc2c(cc1=O)CN(Cc1nnc(-c3ccco3)o1)CC2", "Percent Effect": 2.57}
{"smiles": "CC(C)(N)C(=O)N1CCCC1c1cncc(Oc2ccc(F)cc2)n1", "note": "(stereo not given)", "Percent Effect": -12.5}
{"smiles": "Cn1ccnc1C(NCc1csc(Br)c1)c1ccccc1", "note": "(stereo not given)", "Percent Effect": -3.96}
{"smiles": "CC(CNCc1ccc(Cl)c(Cl)c1)Oc1ccccn1", "note": "(stereo not given)", "Percent Effect": -59.8}
{"smiles": "CC(C)(O)CN1CCN(C(=O)c2cc3ccccc3c(=O)[nH]2)CC1", "Percent Effect": -6.56}
{"smiles": "CC(C)c1nn(C)c(N(C)C)c1CNCCC(=O)NC1CCCC1", "Percent Effect": -5.9}
{"smiles": "O=C(Nc1ccccc1)C1=CC2(CCNCC2)c2ccccc21", "Percent Effect": -14.6}
{"smiles": "Cc1nccn1CC1CCCN1S(=O)(=O)Cc1ccon1", "note": "(stereo not given)", "Percent Effect": -23.9}
{"smiles": "Cc1nc(-c2ccsc2)ccc1C(=O)O", "Percent Effect": -2.78}
{"smiles": "CC(C)NC(=O)[C@H]1C[C@@H]2[C@@H](C1)OCCN2Cc1cnn(C)c1", "Percent Effect": -17.8}
{"smiles": "Cc1ncnc2c1CCN(Cc1cccs1)CC2", "Percent Effect": -21.2}
{"smiles": "CCOc1ccccc1C(CC(=O)Nc1ccc(C)cn1)NC(C)=O", "note": "(stereo not given)", "Percent Effect": 14.7}
{"smiles": "CN(C)C(=O)CN1CCCC2(CCN(c3ccsc3)C2=O)C1", "note": "(stereo not given)", "Percent Effect": -21.7}
{"smiles": "CC(C)NC(=O)N1CCC2(C1)CN(c1ccsc1)C(=O)CN2C", "note": "(stereo not given)", "Percent Effect": -17.6}
{"smiles": "COCC(=O)N1CC[C@@H]2O[C@@H](COCc3csc(C)n3)CC[C@@H]21", "Percent Effect": -9.07}
{"smiles": "COc1nn(C)c2c1CCCN(C(=O)c1cc[nH]n1)C2", "Percent Effect": -2.49}
{"smiles": "Cc1nc(CN2C[C@@H]3CN(C(=O)C4CC4)C[C@@H]3C2=O)cs1", "Percent Effect": -17.6}
{"smiles": "O=C(CCCc1nnc(-c2ccccc2)o1)N1CCN(CCO)CC1", "Percent Effect": -26.3}
{"smiles": "Cc1ccc(-c2noc(CN3CCOC(CN(C)C)C3)n2)cc1F", "note": "(stereo not given)", "Percent Effect": 24.6}
{"smiles": "Cn1cc(CCC(=O)N2CCN(Cc3ccncc3)CC2)cn1", "Percent Effect": 1.29}
{"smiles": "COc1ccc(OC)c(CNCCc2cc(F)cc3c2OCOC3)c1", "Percent Effect": 7.51}
{"smiles": "CNc1cc2c(nn1)CCN(C(=O)c1ccc(-n3nccc3C)cc1)C2", "Percent Effect": 26.8}
{"smiles": "CCC1c2ccsc2CCN1C(=O)NCc1ccccn1", "note": "(stereo not given)", "Percent Effect": -4.32}
{"smiles": "O=C(c1ccncc1)N1CCC(c2nc(O)cc(-c3ccncc3)n2)C1", "note": "(stereo not given)", "Percent Effect": 1.62}
{"smiles": "O=C(NC1CC1)c1cc(NC(=O)N2CCCC(O)C2)ccc1Cl", "note": "(stereo not given)", "Percent Effect": -38.6}
{"smiles": "CC(O)CN1CCC(CNCc2ccccc2OC(F)(F)F)CC1", "note": "(stereo not given)", "Percent Effect": 5.19}
{"smiles": "CC(C)(C)c1n[nH]cc1CN1CCc2nc3ccsc3c(=O)n2CC1", "Percent Effect": 12.6}
{"smiles": "Cc1noc(NC(=O)c2ccc(C)c(F)c2)n1", "Percent Effect": -3.27}
{"smiles": "Cc1cnn(CCC(=O)N2CCCC(c3cc(C(N)=O)[nH]n3)C2)c1", "note": "(stereo not given)", "Percent Effect": -13.8}
{"smiles": "CCOCCN1CCCC(c2cc(C(N)=O)[nH]n2)C1", "note": "(stereo not given)", "Percent Effect": -7.08}
{"smiles": "Cn1nccc1-c1ccc2nc(C3CCN(CCO)CC3)nn2c1", "Percent Effect": -15.6}
{"smiles": "Cc1cn2c(n1)CCC(NC(=O)c1nc(C)ncc1Cl)C2", "note": "(stereo not given)", "Percent Effect": 12.5}
{"smiles": "Cn1cnc2c1CCN(Cc1ccc(C(=O)N3CCCC3)cc1)C2", "Percent Effect": -74.8}
{"smiles": "COc1ccc(CN(Cc2cccnc2)CC2CCCO2)c(OC)c1", "note": "(stereo not given)", "Percent Effect": -13.4}
